# Test results from ChEMBL document CHEMBL1961873, “Compounds: GSK PKIS; Assays: Nanosyn kinase panel” (2012).
# How the values were obtained:
# [1] = molecular target: Sphingosine kinase 1 (Homo sapiens) (UniProt Q9NYA1); conditions: at 1 µM;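 note: mean SPHK1 inhibition value reported from the GSK PKIS kinase panel screen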
# [2] = molecular target: T1, Sphingosine kinase 2 (Homo sapiens) (UniProt Q9NRA0); conditions: at 0.1 µM
# T1 sequence (whole entry): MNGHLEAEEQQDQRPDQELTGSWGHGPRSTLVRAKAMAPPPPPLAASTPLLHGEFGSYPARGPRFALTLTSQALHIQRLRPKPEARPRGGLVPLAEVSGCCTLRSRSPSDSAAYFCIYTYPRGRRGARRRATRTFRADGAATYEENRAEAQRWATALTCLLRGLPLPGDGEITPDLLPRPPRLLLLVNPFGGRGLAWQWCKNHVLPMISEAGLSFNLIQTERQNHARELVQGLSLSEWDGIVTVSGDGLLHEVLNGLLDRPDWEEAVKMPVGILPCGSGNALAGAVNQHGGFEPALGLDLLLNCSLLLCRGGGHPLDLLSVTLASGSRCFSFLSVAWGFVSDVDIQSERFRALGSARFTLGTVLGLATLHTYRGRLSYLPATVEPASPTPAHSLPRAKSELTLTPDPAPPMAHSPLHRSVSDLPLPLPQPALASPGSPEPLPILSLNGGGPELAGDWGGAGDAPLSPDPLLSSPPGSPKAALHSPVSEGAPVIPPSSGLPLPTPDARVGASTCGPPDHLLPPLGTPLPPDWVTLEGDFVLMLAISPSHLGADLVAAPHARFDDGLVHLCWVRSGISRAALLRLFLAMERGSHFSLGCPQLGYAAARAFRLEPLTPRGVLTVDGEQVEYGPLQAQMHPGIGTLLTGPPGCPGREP
# [3] = molecular target: T1, Sphingosine kinase 2 (Homo sapiens); conditions: at 1 µM
# [4] = molecular target: Casein kinase II subunit alpha (Homo sapiens) (UniProt P68400); conditions: at 0.1 µM
# Casein kinase II subunit alpha (Homo sapiens), sequence (P68400 whole entry, looked up): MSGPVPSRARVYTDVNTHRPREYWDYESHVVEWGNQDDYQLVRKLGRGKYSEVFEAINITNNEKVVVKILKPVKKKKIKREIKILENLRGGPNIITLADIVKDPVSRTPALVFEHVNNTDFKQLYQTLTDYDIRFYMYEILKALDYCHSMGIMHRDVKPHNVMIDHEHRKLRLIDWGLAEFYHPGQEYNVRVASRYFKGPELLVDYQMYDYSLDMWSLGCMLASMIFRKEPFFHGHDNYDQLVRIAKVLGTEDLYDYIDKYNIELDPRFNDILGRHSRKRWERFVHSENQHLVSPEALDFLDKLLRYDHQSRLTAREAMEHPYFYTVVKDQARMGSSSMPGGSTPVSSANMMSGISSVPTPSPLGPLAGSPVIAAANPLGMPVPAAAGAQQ
# [5] = molecular target: Casein kinase II subunit alpha (Homo sapiens) (UniProt P68400); conditions: at 1 µM
# [6] = molecular target: T2, Inhibitor of nuclear factor kappa-B kinase subunit alpha (Homo sapiens) (UniProt O15111); conditions: at 0.1 µM
# T2 sequence (whole entry): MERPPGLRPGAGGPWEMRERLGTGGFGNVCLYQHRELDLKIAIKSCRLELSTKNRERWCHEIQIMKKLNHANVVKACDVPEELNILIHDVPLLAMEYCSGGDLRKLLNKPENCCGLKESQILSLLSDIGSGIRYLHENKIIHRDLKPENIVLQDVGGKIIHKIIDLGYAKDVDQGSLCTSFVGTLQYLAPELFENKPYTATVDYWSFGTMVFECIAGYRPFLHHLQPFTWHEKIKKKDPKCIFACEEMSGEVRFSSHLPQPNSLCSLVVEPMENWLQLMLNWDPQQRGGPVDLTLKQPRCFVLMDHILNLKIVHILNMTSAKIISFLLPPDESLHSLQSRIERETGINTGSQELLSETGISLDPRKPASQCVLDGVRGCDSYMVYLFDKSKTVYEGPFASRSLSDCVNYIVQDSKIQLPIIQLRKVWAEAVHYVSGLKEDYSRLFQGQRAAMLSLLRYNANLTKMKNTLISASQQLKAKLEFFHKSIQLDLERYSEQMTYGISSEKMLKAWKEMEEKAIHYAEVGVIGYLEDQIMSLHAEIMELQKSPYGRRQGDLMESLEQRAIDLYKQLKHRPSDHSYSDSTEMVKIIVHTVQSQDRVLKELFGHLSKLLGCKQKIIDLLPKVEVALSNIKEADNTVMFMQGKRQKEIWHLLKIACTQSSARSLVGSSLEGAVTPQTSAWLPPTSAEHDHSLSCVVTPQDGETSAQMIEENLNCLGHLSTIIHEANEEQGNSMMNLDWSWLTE
# [7] = molecular target: T2, Inhibitor of nuclear factor kappa-B kinase subunit alpha (Homo sapiens); conditions: at 1 µM
# [8] = molecular target: T3, Inhibitor of nuclear factor kappa-B kinase subunit beta (Homo sapiens) (UniProt O14920); conditions: at 0.1 µM
# T3 sequence (whole entry): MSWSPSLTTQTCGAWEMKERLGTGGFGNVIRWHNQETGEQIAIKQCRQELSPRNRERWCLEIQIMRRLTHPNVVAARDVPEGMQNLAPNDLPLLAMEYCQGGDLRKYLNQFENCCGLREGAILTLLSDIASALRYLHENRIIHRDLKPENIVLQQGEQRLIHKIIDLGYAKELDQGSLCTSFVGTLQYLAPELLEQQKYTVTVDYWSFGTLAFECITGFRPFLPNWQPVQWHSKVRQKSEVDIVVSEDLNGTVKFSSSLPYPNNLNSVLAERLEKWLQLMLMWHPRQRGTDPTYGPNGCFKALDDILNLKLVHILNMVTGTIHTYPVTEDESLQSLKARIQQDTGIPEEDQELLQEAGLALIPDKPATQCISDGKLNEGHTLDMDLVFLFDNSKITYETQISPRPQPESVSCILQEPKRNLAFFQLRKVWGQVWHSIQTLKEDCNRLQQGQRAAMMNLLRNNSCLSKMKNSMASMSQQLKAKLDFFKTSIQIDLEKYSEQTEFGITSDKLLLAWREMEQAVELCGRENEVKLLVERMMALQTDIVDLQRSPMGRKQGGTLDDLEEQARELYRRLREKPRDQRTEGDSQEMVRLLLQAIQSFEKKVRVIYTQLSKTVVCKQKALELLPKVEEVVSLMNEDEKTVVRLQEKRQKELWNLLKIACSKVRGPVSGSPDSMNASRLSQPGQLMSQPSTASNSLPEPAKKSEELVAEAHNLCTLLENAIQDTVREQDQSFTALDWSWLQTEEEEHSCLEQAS
# [9] = molecular target: T3, Inhibitor of nuclear factor kappa-B kinase subunit beta (Homo sapiens); conditions: at 1 µM
# [10] = molecular target: T4, Inhibitor of nuclear factor kappa-B kinase subunit epsilon (Homo sapiens) (UniProt Q14164); conditions: at 0.1 µM
# T4 sequence (whole entry): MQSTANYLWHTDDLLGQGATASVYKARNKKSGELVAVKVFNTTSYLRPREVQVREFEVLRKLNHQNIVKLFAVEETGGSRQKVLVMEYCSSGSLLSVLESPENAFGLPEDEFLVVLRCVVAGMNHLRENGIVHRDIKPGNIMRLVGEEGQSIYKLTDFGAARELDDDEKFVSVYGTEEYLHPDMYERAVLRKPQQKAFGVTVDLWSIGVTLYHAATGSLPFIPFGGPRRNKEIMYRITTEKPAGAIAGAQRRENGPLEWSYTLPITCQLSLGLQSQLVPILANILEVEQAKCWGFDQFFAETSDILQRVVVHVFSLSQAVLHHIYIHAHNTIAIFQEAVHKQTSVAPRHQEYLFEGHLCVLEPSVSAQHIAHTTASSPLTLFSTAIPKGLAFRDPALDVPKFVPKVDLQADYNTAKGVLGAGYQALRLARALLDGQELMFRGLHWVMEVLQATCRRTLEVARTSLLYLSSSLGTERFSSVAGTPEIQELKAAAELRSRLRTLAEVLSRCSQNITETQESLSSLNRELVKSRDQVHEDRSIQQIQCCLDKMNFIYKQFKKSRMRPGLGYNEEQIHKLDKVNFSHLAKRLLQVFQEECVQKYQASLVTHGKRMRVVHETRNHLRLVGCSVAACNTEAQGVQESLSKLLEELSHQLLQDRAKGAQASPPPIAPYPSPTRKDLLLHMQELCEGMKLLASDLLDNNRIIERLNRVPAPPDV
# [11] = molecular target: T4, Inhibitor of nuclear factor kappa-B kinase subunit epsilon (Homo sapiens); conditions: at 1 µM
# [12] = molecular target: T5, Serine/threonine-protein kinase Nek1 (Homo sapiens) (UniProt Q96PY6); conditions: at 0.1 µM
# T5 sequence (whole entry): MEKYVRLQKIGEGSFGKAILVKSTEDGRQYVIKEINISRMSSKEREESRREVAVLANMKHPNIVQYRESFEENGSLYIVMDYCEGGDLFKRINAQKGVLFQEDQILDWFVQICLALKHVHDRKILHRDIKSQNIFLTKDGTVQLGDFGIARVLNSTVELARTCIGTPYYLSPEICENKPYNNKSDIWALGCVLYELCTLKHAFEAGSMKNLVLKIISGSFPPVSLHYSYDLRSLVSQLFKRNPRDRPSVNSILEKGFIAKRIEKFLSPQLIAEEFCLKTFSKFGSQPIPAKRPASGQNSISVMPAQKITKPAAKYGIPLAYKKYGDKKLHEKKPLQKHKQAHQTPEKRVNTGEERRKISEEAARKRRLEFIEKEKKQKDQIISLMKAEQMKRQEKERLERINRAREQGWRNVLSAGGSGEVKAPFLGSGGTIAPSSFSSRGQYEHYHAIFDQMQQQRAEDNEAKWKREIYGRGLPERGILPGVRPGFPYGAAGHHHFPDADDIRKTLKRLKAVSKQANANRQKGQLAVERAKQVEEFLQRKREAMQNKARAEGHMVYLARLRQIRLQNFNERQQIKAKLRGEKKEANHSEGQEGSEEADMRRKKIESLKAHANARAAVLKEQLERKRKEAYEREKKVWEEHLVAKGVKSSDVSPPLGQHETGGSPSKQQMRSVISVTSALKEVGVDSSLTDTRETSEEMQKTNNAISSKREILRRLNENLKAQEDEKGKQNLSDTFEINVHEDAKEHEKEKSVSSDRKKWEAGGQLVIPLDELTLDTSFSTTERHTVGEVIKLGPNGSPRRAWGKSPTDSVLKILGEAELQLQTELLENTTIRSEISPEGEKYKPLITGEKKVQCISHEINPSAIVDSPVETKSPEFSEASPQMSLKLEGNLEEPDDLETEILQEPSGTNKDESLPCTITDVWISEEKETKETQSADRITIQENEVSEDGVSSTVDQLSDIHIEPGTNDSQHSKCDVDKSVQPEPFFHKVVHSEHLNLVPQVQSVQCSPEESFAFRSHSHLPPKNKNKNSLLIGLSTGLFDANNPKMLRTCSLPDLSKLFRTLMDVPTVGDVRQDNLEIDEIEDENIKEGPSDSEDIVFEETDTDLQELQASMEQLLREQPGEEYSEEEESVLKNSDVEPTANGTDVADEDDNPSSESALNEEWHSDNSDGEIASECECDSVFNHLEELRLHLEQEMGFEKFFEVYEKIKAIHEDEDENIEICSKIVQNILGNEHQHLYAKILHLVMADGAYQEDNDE
# [13] = molecular target: T5, Serine/threonine-protein kinase Nek1 (Homo sapiens); conditions: at 1 µM
# [14] = molecular target: T6, Serine/threonine-protein kinase Nek2 (Homo sapiens) (UniProt P51955); conditions: at 0.1 µM
# T6 sequence (whole entry): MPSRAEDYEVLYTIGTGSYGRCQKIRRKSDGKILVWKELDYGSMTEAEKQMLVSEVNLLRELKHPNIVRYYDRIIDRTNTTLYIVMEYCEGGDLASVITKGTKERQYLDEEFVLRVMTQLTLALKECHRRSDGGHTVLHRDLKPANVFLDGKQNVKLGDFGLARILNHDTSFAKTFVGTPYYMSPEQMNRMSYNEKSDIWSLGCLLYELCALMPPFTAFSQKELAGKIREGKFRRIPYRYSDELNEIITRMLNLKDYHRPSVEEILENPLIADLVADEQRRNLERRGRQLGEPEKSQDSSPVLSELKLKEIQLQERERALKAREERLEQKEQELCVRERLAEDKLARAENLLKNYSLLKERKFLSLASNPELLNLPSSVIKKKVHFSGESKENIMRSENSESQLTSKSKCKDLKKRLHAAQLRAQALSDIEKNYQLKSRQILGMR
# [15] = molecular target: T6, Serine/threonine-protein kinase Nek2 (Homo sapiens); conditions: at 1 µM
# [16] = molecular target: Serine/threonine-protein kinase Nek6 (Homo sapiens) (UniProt Q9HC98); conditions: at 0.1 µM
# Serine/threonine-protein kinase Nek6 (Homo sapiens), sequence (Q9HC98 whole entry): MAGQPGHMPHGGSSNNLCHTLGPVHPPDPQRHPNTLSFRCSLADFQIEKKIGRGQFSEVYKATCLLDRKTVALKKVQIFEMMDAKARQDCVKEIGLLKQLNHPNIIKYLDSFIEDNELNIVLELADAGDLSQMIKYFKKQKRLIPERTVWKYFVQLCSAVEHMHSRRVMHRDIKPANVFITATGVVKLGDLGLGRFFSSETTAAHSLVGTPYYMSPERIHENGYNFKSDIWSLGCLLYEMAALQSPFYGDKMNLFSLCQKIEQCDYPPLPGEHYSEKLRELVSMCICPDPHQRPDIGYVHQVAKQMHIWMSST
# [17] = molecular target: Serine/threonine-protein kinase Nek6 (Homo sapiens) (UniProt Q9HC98); conditions: at 1 µM
# [18] = molecular target: Serine/threonine-protein kinase Nek7 (Homo sapiens) (UniProt Q8TDX7); conditions: at 0.1 µM
# Serine/threonine-protein kinase Nek7 (Homo sapiens), sequence (Q8TDX7 whole entry, looked up): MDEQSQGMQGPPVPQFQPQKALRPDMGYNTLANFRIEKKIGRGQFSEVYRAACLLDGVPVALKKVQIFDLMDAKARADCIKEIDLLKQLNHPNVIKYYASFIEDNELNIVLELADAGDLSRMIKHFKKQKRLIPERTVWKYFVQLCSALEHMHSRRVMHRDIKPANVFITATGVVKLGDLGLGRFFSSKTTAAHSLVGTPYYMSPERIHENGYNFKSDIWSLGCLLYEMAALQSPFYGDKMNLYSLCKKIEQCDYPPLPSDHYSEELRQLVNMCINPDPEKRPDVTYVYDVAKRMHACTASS
# [19] = molecular target: Serine/threonine-protein kinase Nek7 (Homo sapiens) (UniProt Q8TDX7); conditions: at 1 µM
# [20] = molecular target: T7, Serine/threonine-protein kinase Nek9 (Homo sapiens) (UniProt Q8TD19); conditions: at 0.1 µM;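 note: reported value is the mean percent inhibition of NEK9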
# T7 sequence (whole entry): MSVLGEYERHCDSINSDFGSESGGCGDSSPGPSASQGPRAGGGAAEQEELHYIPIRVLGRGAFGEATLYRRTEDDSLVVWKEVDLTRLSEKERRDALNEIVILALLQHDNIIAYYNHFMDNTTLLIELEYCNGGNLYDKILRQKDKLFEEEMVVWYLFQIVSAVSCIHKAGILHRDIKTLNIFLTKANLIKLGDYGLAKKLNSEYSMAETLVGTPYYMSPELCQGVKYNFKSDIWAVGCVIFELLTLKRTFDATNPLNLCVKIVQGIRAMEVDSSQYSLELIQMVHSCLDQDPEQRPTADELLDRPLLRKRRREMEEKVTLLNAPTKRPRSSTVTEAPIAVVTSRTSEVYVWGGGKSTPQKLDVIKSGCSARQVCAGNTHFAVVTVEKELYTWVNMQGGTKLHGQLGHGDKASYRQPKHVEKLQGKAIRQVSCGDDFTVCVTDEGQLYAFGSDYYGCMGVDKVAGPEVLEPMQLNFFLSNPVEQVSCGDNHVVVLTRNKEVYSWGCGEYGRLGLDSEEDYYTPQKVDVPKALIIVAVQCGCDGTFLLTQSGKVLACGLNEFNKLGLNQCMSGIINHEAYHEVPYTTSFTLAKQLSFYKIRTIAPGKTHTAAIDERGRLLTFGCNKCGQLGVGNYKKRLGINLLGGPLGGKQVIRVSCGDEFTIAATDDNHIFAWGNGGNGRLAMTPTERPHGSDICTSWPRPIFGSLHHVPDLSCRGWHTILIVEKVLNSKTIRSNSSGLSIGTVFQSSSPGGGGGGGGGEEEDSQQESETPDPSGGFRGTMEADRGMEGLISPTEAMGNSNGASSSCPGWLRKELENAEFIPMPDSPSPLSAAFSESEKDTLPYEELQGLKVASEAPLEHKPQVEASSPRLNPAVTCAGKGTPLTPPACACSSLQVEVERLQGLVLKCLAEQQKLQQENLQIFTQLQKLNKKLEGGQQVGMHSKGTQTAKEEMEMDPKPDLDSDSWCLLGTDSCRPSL
# Sphingosine kinase 1 (Homo sapiens), sequence (Q9NYA1 whole entry): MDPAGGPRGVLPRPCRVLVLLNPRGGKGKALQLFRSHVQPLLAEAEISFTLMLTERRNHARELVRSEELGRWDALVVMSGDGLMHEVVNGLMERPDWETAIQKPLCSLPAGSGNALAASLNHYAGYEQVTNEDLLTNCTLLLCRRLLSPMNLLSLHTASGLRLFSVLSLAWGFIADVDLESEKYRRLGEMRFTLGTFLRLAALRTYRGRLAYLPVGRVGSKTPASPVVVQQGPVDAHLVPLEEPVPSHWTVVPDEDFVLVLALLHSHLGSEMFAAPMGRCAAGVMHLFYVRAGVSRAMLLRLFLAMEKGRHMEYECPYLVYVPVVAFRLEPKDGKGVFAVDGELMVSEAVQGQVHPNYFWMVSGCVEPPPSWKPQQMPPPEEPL
structure (smiles),measurement,setting,value
COc1ccc(-c2nn3ncccc3c2-c2ccnc(Nc3ccc(Cl)c(C(F)(F)F)c3)n2)cc1,inhibition,[1],-2.15%
same,inhibition,[2],-0.61%
same,inhibition,[3],0.61%
same,inhibition,[4],2.8%
same,inhibition,[5],8.2%
same,inhibition,[6],5.34%
same,inhibition,[7],3.48%
same,inhibition,[8],5.25%
same,inhibition,[9],8.22%
same,inhibition,[10],4.71%
same,inhibition,[11],5.7%
same,inhibition,[12],1.43%
same,inhibition,[13],2.51%
same,inhibition,[14],2.35%
same,inhibition,[15],1.82%
same,inhibition,[16],3.06%
same,inhibition,[17],2.55%
same,inhibition,[18],3.34%
same,inhibition,[19],3.28%
same,inhibition,[20],6.79%
